# Assays:
# Assay in all cases: DAPPL (digital affinity profiling via proximity ligation, sequencing); 10 mM Tris-HCl pH 7.5, 50 mM NaCl, 1 mM DTT, 4% glycerol, room temperature, 30 min; GST-TFs on glutathione beads, 16-mer random dsDNA library, 0.1% formaldehyde crosslink after washing; high values mean tight binding
# Settings in all cases: protein: recombinant; tags: N-terminal GST; dsDNA, one strand shown
# ELK1 = molecular target: T1, ELK1 (Homo sapiens, UniProt P19419 1-428)
# T1 sequence: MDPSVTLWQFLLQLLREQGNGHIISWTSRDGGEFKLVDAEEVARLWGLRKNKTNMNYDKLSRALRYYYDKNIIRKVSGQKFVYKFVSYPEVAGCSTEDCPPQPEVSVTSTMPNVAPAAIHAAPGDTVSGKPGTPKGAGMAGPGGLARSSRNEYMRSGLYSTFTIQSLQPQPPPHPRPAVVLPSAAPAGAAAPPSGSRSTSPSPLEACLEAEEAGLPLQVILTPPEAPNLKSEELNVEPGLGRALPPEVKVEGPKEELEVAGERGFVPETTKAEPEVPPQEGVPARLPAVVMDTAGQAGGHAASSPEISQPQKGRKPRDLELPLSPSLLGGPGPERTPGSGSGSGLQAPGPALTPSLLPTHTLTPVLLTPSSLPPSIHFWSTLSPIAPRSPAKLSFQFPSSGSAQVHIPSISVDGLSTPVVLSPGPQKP
# Procedure, shortened: (§1)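 Pools were built from human transcription factors expressed in yeast as GST fusions, captured on glutathione beads and DNA-barcoded, along with a tag-only sample. Incubation with 200 nmole of a 16-mer random double-stranded DNA library lasted 30 min at room temperature in Tris/NaCl/DTT/glycerol buffer, and was followed by washing, 0.1% formaldehyde crosslinking, proximity ligation, PCR amplification and Illumina NextSeq500 sequencing. Binding signal is the quotient of each hexamer's read frequency for a factor and its frequency for the tag-only sample.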
# GABPA = molecular target: T2, GABPA (Homo sapiens, UniProt Q06546 1-454)
# T2 sequence: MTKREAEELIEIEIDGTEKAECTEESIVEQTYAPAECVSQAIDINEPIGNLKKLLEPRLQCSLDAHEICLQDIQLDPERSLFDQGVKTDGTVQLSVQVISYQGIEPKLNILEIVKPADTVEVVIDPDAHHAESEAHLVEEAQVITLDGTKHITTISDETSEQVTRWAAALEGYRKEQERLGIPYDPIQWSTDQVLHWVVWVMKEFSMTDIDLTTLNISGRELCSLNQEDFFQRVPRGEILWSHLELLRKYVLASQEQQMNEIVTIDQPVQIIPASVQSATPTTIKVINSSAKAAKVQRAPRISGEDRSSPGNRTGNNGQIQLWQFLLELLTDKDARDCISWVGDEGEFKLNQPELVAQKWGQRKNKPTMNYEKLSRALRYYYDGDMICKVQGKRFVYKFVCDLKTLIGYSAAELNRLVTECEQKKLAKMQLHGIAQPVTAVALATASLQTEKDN
# Procedure, shortened: as §1
# ERG = molecular target: T3, ERG (Homo sapiens, UniProt P11308 1-479)
# T3 sequence: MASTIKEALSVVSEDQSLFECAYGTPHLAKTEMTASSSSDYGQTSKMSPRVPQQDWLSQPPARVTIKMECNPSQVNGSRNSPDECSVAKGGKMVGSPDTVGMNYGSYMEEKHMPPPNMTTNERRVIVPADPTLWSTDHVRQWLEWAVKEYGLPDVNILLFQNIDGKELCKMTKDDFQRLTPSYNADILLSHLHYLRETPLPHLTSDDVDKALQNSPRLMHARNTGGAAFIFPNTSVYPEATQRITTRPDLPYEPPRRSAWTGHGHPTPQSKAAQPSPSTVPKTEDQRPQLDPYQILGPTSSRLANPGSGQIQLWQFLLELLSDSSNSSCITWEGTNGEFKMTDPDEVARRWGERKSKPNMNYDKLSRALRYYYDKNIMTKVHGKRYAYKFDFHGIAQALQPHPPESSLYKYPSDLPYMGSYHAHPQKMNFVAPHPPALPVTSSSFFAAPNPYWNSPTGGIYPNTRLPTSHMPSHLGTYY
# Procedure, shortened: as §1
# ELF1 = ELF1 (Homo sapiens, UniProt P32519 1-619)
# Procedure, shortened: as §1
# EHF = molecular target: T4, EHF (Homo sapiens, UniProt Q9NZC4 1-300)
# T4 sequence: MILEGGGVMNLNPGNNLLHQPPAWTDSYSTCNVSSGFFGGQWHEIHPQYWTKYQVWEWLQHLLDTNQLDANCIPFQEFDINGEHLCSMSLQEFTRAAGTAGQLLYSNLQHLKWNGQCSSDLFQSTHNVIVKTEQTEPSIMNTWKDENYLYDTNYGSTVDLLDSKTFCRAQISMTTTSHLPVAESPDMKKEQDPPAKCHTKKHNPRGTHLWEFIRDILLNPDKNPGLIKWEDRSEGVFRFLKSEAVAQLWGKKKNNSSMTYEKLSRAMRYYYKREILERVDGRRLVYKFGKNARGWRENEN
# Procedure, shortened: as §1
# FEV = molecular target: T5, FEV (Homo sapiens, UniProt Q99581 1-238)
# T5 sequence: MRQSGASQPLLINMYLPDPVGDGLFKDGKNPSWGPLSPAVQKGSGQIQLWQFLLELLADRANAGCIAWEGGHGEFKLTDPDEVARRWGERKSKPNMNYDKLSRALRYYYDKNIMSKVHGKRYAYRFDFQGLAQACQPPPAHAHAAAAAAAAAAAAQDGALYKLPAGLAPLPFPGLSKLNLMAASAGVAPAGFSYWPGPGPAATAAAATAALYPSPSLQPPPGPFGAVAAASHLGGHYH
# Procedure, shortened: as §1
# ETV5 = ETV5 (Homo sapiens, UniProt P41161 1-510)
# Procedure, shortened: as §1
# ELF4 = ELF4 (Homo sapiens, UniProt Q99607 1-663)
# Procedure, shortened: as §1
# ELF3 = molecular target: T6, ELF3 (Homo sapiens, UniProt P78545 1-371)
# T6 sequence: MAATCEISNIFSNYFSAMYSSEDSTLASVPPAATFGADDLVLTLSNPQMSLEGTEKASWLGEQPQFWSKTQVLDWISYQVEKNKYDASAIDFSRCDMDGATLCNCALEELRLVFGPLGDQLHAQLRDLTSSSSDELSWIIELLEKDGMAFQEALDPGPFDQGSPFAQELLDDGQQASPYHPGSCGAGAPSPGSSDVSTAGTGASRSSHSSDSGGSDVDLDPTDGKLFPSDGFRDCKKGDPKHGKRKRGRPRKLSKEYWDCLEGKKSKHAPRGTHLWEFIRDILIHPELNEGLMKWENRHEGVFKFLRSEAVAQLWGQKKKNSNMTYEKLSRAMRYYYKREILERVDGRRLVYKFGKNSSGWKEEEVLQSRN
# Procedure, shortened: as §1
# ETV1 = ETV1 (Homo sapiens, UniProt P50549 1-477)
# Procedure, shortened: as §1
# ETV3L = molecular target: T7, ETV3L (Homo sapiens, UniProt Q6ZN32 1-361)
# T7 sequence: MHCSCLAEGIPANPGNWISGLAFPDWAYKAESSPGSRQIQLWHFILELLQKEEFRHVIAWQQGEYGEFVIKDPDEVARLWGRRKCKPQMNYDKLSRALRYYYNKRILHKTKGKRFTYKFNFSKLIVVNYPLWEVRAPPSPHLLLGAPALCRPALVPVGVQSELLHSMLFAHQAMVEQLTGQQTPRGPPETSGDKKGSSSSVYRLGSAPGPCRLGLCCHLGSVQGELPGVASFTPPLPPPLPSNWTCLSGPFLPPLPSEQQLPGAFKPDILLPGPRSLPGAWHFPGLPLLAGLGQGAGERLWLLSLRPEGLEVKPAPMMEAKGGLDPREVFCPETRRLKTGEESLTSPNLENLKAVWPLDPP
# Procedure, shortened: as §1
# SPDEF = molecular target: T8, SPDEF (Homo sapiens, UniProt O95238 1-335)
# T8 sequence: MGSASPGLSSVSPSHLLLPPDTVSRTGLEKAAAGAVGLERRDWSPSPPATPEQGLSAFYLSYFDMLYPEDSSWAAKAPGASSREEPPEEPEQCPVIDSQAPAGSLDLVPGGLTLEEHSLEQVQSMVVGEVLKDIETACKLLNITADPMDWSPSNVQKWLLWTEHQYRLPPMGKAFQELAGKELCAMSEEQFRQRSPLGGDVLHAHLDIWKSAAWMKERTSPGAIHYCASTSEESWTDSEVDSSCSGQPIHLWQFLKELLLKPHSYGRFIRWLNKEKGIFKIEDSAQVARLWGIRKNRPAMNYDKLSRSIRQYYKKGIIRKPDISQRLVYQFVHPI
# Procedure, shortened: as §1
# ETV7 = molecular target: T9, ETV7 (Homo sapiens, UniProt Q9Y603 1-341)
# T9 sequence: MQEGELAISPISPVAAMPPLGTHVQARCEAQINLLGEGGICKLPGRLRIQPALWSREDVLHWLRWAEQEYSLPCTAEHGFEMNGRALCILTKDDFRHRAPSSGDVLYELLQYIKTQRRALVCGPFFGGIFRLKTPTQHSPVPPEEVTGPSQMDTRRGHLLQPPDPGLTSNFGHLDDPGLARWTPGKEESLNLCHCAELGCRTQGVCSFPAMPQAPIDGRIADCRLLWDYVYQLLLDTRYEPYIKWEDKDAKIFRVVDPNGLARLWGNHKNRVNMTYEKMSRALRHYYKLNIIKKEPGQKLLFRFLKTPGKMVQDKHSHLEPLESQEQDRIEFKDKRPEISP
# Procedure, shortened: as §1
# ETV3 = molecular target: T10, ETV3 (Homo sapiens, UniProt P41162-2 1-143)
# T10 sequence: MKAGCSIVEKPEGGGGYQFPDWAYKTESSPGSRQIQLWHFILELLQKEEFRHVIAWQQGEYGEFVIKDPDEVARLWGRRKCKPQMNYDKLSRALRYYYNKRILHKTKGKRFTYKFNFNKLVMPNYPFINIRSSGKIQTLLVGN
# Procedure, shortened: as §1
# ETV6 = ETV6 (Homo sapiens, UniProt P41212 1-452)
# Procedure, shortened: as §1
# Chain of ETV1 (P50549 whole entry): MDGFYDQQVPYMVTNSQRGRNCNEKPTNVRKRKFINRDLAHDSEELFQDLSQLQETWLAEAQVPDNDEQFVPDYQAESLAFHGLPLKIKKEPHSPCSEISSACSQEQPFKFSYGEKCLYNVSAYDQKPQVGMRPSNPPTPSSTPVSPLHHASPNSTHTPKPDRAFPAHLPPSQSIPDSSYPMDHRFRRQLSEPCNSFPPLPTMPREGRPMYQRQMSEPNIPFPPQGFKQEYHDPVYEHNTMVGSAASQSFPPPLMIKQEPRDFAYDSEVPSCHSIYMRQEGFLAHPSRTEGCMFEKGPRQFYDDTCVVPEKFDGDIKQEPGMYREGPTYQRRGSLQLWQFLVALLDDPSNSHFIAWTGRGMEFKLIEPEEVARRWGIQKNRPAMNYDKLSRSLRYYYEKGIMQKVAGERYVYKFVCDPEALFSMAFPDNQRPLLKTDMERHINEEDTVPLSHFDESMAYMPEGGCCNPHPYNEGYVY
# Chain of ETV6 (P41212 whole entry): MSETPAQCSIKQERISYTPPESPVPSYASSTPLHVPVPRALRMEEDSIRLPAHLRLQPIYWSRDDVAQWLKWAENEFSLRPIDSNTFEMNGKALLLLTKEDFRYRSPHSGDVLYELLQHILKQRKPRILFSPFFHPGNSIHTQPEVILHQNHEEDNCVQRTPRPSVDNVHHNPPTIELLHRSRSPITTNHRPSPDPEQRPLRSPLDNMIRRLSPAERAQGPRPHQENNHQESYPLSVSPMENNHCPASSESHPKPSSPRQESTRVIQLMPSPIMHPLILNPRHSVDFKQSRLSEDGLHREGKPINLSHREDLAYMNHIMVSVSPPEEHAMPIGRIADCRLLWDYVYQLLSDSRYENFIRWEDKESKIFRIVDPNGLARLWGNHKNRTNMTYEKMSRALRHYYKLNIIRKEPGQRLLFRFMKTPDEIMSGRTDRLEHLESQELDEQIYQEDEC
# Chain of ELF1 (P32519 whole entry): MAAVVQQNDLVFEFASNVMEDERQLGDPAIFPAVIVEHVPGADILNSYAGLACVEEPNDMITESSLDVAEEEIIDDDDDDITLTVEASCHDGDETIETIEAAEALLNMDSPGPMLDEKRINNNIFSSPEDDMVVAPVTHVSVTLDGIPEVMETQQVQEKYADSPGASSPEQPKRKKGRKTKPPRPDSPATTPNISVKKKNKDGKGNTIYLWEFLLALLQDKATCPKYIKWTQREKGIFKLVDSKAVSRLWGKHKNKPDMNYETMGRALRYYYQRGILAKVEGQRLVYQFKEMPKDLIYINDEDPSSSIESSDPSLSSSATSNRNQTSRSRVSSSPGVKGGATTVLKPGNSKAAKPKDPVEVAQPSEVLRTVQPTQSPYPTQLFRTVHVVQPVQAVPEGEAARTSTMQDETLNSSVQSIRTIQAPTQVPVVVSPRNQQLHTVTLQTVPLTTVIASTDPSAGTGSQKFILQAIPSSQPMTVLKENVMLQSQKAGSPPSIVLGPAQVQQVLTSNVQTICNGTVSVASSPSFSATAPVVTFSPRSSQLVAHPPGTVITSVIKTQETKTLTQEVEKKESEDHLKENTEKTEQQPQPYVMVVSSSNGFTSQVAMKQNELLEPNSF
# Chain of ELF4 (Q99607 whole entry): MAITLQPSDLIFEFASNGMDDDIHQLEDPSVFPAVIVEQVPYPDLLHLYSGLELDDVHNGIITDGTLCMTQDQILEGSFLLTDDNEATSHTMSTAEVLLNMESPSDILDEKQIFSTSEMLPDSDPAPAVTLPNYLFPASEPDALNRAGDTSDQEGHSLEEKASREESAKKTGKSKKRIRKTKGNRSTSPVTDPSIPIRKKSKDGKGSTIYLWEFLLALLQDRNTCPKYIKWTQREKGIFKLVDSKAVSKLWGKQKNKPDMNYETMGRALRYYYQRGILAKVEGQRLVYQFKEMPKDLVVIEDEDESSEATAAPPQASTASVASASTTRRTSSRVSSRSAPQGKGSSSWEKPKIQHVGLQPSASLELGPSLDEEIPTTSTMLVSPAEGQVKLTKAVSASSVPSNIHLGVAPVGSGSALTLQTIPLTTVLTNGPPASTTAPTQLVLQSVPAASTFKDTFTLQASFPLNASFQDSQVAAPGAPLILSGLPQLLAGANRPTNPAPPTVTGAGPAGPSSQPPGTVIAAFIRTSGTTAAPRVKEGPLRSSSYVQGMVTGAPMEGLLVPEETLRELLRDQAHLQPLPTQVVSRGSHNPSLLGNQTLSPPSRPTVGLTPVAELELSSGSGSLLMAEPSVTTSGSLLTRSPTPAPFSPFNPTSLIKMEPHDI
# Chain of ETV5 (P41161 whole entry): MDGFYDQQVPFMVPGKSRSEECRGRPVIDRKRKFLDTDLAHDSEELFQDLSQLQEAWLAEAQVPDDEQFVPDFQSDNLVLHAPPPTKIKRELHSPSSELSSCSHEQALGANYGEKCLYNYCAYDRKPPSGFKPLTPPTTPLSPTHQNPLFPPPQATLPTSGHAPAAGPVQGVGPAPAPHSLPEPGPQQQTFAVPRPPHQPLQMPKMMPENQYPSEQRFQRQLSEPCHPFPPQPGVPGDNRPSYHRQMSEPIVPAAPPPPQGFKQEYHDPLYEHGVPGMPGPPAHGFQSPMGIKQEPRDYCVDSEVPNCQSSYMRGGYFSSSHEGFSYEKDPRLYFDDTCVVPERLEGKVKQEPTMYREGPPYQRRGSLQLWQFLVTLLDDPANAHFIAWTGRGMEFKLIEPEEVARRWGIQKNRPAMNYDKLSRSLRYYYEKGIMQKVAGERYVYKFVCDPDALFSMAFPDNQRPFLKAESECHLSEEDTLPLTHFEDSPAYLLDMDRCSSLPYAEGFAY
sequence,measurement,setting,value
CGCCGG,binding signal,ELK1,"1.21 fold enrichment (6-mer frequency, TF over GST control)"
same,binding signal,GABPA,"1.14 fold enrichment (6-mer frequency, TF over GST control)"
same,binding signal,ERG,"1.19 fold enrichment (6-mer frequency, TF over GST control)"
same,binding signal,ELF1,"1.03 fold enrichment (6-mer frequency, TF over GST control)"
same,binding signal,EHF,"1.19 fold enrichment (6-mer frequency, TF over GST control)"
same,binding signal,FEV,"1.4 fold enrichment (6-mer frequency, TF over GST control)"
same,binding signal,ETV5,"1.15 fold enrichment (6-mer frequency, TF over GST control)"
same,binding signal,ELF4,"1.02 fold enrichment (6-mer frequency, TF over GST control)"
same,binding signal,ELF3,"1.13 fold enrichment (6-mer frequency, TF over GST control)"
same,binding signal,ETV1,"1.02 fold enrichment (6-mer frequency, TF over GST control)"
same,binding signal,ETV3L,"1.06 fold enrichment (6-mer frequency, TF over GST control)"
same,binding signal,SPDEF,"1.05 fold enrichment (6-mer frequency, TF over GST control)"
same,binding signal,ETV7,"1.08 fold enrichment (6-mer frequency, TF over GST control)"
same,binding signal,ETV3,"1.1 fold enrichment (6-mer frequency, TF over GST control)"
same,binding signal,ETV6,"1.05 fold enrichment (6-mer frequency, TF over GST control)"

# Reference: publication PMC7862700, “An all-to-all approach to the identification of sequence-specific readers for epigenetic DNA modifications on cytosine”
